The list is not random: actives were taken first. Their share in the collection is about 5.9%.
FBPA coupling cs – qHTS Assay for Inhibitors of Fructose-1,6-bisphosphate Aldolase from Giardia Lamblia: Coupling assay counterscreen; activity change, negative = inhibition, % at 58.2 µM, hits read low; hit rate 0.67% among 290,000; AID 2472, 2010; coupling enzyme system counterscreen, AmpLite Red fluorescence; in the data active = activity change below about -30%
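Compounds tested against the coupling enzymes alone at 57.5 uM final; readout was AmpLite Red fluorescence (525/598 nm) after 20 min at RT.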
VP16 counter – VP16 counterscreen qHTS for inhibitors of ROR gamma transcriptional activity; Potency, µM (highest dose often 53.6 µM), for inactives: at the top dose activity, negative = inhibition, usual class: inhibitors; AID 2546, 2010; Drosophila S2 Gal4-VP16 UAS-luciferase, luminescence, 20 h; hit rate 3.5% among 310,000;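 note: Gal4-VP16 expression switched on by copper sulfate through the metallothionein promoter; potency is the fitted concentration of half-maximal effect; nearly all actives have a fitted effect of over 50% in size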
TrxR1 substrate – qHTS Assay for Substrates of Mammalian Selenoprotein Thioredoxin Reductase 1 (TrxR1): qHTS; AID 588456, 2011; Thioredoxin reductase 1, cytoplasmic (Rattus norvegicus), O89049; Potency, µM (doses to about 114 µM), inactives show top-dose activity change, negative = substrate turnover; hit rate 0.01% among 390,000; purified TrxR1 substrate turnover, NADPH consumption readout; note: potency is the fitted concentration of half-maximal effect; nearly all actives have a fitted effect of over 50% in size
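Rat TrxR1, dispensed at 90 nM, was prereduced with 400 uM NADPH (final) for 5 min at ~22 deg C, then incubated with compound 15 min before 400 uM selenite. A first-read NADPH fluorescence drop versus no-compound background flagged substrates.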
GALK inhibitor – qHTS Assay for Inhibitors of Human Galactokinase (GALK); AID 1868, 2009; Purified GALK, Kinase-Glo residual ATP luminescence; P51570; hit rate 0.007% among 270,000; Potency, µM (titrated, usually from 57.5 µM), without a hit: top-dose activity change, negative = inhibition, most hits filed as inhibitors; note: potency is the fitted concentration of half-maximal effect
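The enzyme phosphorylates galactose (100 uM) using ATP (35 uM); inhibition is detected as higher residual ATP, quantified by bioluminescence after 1 h reaction at room temperature, pH 8.0.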
RORg inh – qHTS for inhibitors of ROR gamma transcriptional activity. Drosophila S2 Gal4-RORgamma UAS-luciferase reporter, 20 h. hit rate 5.4% among 310,000. Nuclear receptor ROR-gamma (Mus musculus), P51450. Potency, µM (titrated, usually from 53.6 µM), without a hit: top-dose activity change, negative = inhibition, most hits filed as inhibitors. AID 2551, 2010; note: potency is the fitted concentration of half-maximal effect; nearly all actives have a fitted effect of over 60% in size
Target sequence (P51450 whole entry, looked up, the tested form may be a part): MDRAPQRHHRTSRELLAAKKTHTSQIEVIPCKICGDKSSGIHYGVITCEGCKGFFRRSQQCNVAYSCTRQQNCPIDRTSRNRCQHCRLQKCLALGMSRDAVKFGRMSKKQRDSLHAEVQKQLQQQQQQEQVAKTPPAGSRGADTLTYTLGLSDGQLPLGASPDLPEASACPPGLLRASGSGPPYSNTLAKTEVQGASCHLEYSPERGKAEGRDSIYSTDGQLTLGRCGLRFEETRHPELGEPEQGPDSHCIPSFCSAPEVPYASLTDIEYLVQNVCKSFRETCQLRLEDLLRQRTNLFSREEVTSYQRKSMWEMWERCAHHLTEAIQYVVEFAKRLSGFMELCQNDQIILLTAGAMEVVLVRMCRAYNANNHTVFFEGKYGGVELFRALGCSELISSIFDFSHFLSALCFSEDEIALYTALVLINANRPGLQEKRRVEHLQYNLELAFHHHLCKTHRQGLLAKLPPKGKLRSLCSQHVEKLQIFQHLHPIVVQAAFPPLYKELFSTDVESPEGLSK
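Compounds are pin-transferred onto Drosophila Schneider cells expressing a copper-inducible Gal4–ROR gamma transactivation domain fusion. After 1 hr, copper sulfate is added to 700 uM final; luciferase is read 20 hr later.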
rTrxR1 inhibitor – qHTS Assay for Inhibitors of Mammalian Selenoprotein Thioredoxin Reductase 1 (TrxR1): qHTS; Thioredoxin reductase 1, cytoplasmic (Rattus norvegicus), O89049; recombinant rTrxR1, NADPH fluorescence consumption, selenite substrate; Potency, µM (highest dose often 114 µM), inactives show at the highest dose activity change, negative = inhibition, most hits filed as inhibitors; hit rate 1% among 390,000; AID 588453, 2011; note: potency is the fitted concentration of half-maximal effect; nearly all actives have a fitted effect of over 65% in size
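Rat TrxR1 (90 nM in the dispensed reagent) was pre-reduced with 400 uM NADPH for 5 min at room temperature, then incubated with compound for 15 min. After 400 uM selenite was added, NADPH fluorescence (Ex 340/Em 450 nm) was followed for 8 min.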
Numbers without * were called inactive; [ ] = another dose, or the depositor's remark. Unless noted, calls come from the whole dose curve; as a rule, active = well fitted curve in the direction sought with a large enough effect; inconclusive = small, poorly fitted or top-dose-only effect, or another doubt; inactive = no such curve, though single readings can be large; an effect the other way counts as inactive or inconclusive. % is set by controls: 0 for no effect and ±100 for the full control effect.

How did O=C(Nc1ccccc1)c1nc[nH]c1C(=O)NCCNC(=O)c1[nH]cnc1C(=O)Nc1ccccc1 do in these assays?
TrxR1 substrate: 8%[57.1 µM]; rTrxR1 inhibitor: 13%[57.1 µM]

Results for N/C(=N\OC(=O)c1ccc2c(c1)OCO2)c1cccc([N+](=O)[O-])c1 ?
FBPA coupling cs: 0; VP16 counter: -21%; TrxR1 substrate: -9%[57.1 µM]; GALK inhibitor: 1%; RORg inh: -2%; rTrxR1 inhibitor: 32%[57.1 µM]

What do the screens show for `CC1CCCN(C(=O)/C(=C/c2ccco2)NC(=O)c2ccccc2)C1` (stereo not given)?
FBPA coupling cs: -1; VP16 counter: -7%; TrxR1 substrate: -3%; GALK inhibitor: -1%; RORg inh: -4%; rTrxR1 inhibitor: inconclusive

How did c1coc(CN2CN=C(Nc3nc4ccccc4s3)NC2)c1 do in these assays?
FBPA coupling cs: 0; VP16 counter: -4%; TrxR1 substrate: 5%; GALK inhibitor: 0%; RORg inh: 11%; rTrxR1 inhibitor: 16%

Results for Cc1cccc(C(=O)NNC(=O)c2cccc(C)c2)c1 ?
FBPA coupling cs: 1; VP16 counter: 6%; TrxR1 substrate: -9%; RORg inh: 21%; rTrxR1 inhibitor: -26%

Results for CC(C)CN1C(=O)NC2(CCCc3ccccc32)C1=O (stereo not given) ?
VP16 counter: 3%; TrxR1 substrate: 4%; GALK inhibitor: 6%; RORg inh: -1%; rTrxR1 inhibitor: 22%

How did CCc1cc2c(SCc3nc4sc(C(C)=O)c(C)c4c(=O)[nH]3)ncnc2s1 do in these assays?
FBPA coupling cs: 4; VP16 counter: inconclusive; TrxR1 substrate: -12%; RORg inh: 10µM*; rTrxR1 inhibitor: -14%

What do the screens show for `N#Cc1nc(Nc2ccccc2)nc(NC2CCCCC2)n1`?
FBPA coupling cs: -4; VP16 counter: inconclusive

What do the screens show for `COc1cccc(NC(=O)Cn2cc(S(=O)(=O)N3CCCC3)c(S(=O)(=O)N3CCCC3)c2)c1`?
TrxR1 substrate: -5%; rTrxR1 inhibitor: 1%

Results for CCCC(C)NC(=O)c1cccc(Oc2ccccc2)c1 (stereo not given) ?
FBPA coupling cs: 3; VP16 counter: -15%; TrxR1 substrate: -2%[57.1 µM]; GALK inhibitor: 1%; RORg inh: 35µM*; rTrxR1 inhibitor: 7%[57.1 µM]

What do the screens show for `COC(=O)c1ccc(NC(=S)NC(=O)c2cc(-c3ccccc3)nc3ccccc23)cc1`?
FBPA coupling cs: 1; VP16 counter: 2µM*; TrxR1 substrate: 11%[57.1 µM]; GALK inhibitor: -2%; RORg inh: 0.45µM*; rTrxR1 inhibitor: 9%[11.4 µM]

How did CO[C@H](C(=O)[C@@H](O)[C@@H](C)O)C1Cc2cc3cc(O[C@H]4C[C@@H](O[C@H]5C[C@@H](O)[C@H](O)[C@@H](C)O5)[C@@H](O)[C@@H](C)O4)c(C)c(O)c3c(O)c2C(=O)[C@H]1O[C@H]1C[C@@H](O[C@H]2C[C@@H](O[C@H]3C[C@](C)(O)[C@H](O)[C@@H](C)O3)[C@H](O)[C@@H](C)O2)[C@H](O)[C@@H](C)O1 (stereo not given in full) do in these assays?
VP16 counter: 0.5µM*; RORg inh: 0.63µM*

What do the screens show for `O=C(c1ccco1)N1CCN(c2c(-c3ccccc3)c3cc(Cl)ccc3[nH]c2=O)CC1`?
FBPA coupling cs: 5; VP16 counter: inconclusive; TrxR1 substrate: 12%; GALK inhibitor: -5%; RORg inh: 2µM*; rTrxR1 inhibitor: inconclusive

How did C=C(C)C1CC=C(C)/C(=N\NC(=S)Nc2ccc(C)cc2)C1 (stereo not given) do in these assays?
FBPA coupling cs: 1; VP16 counter: 4.5µM*; TrxR1 substrate: -5%; GALK inhibitor: 1%; RORg inh: 1.1µM*; rTrxR1 inhibitor: -10%

Results for Cc1ncsc1C(=O)Nc1nc2c(s1)CCCC2 ?
FBPA coupling cs: -1; VP16 counter: -9%; TrxR1 substrate: -14%; GALK inhibitor: -1%; RORg inh: -9%; rTrxR1 inhibitor: -14%

What do the screens show for `CC(C)C[C@H](NC(=O)c1nc[nH]c1C(=O)N1CCN(c2ccccc2)CC1)C(=O)OC(C)(C)C`?
FBPA coupling cs: 1; VP16 counter: inconclusive; TrxR1 substrate: -10%; GALK inhibitor: 1%; RORg inh: 13µM*; rTrxR1 inhibitor: -12%

How did CCC(C)c1ccc(NC(=S)Nc2ccc(OC)cc2)cc1 (stereo not given) do in these assays?
FBPA coupling cs: 4; VP16 counter: 5.6µM*; TrxR1 substrate: -3%; GALK inhibitor: 0%; RORg inh: 7.1µM*; rTrxR1 inhibitor: -2%

Results for Cc1ccccc1C(=O)NNc1ccc([N+](=O)[O-])cc1 ?
FBPA coupling cs: 0; VP16 counter: -3%; TrxR1 substrate: 1%; GALK inhibitor: 0%; RORg inh: 14%; rTrxR1 inhibitor: 0%

How did Cc1cc(Nc2ccccc2)c2c([N+](=O)[O-])ccc(C)c2n1 do in these assays?
FBPA coupling cs: 0; VP16 counter: 35µM*; TrxR1 substrate: -1%; GALK inhibitor: 0%; RORg inh: inconclusive; rTrxR1 inhibitor: 15%

What do the screens show for `O=[N+]([O-])C(=C1Nc2ccccc2N1)C(Cl)=C(Cl)Cl`?
FBPA coupling cs: -3; VP16 counter: inconclusive; TrxR1 substrate: -6%; GALK inhibitor: 3%; RORg inh: 11µM*; rTrxR1 inhibitor: 11µM*

Results for O=C1CC(c2ccccc2)CC(O)=C1C=Nc1cccc(Cl)c1 (stereo not given) ?
FBPA coupling cs: 0; VP16 counter: 8%; TrxR1 substrate: -13%; GALK inhibitor: 1%; RORg inh: 27%; rTrxR1 inhibitor: -6%

Results for Cn1c(C23CC4CC(CC(C4)C2)C3)n[nH]c1=S ?
FBPA coupling cs: 1; VP16 counter: 8.9µM*; TrxR1 substrate: -7%; GALK inhibitor: -3%; RORg inh: 5µM*; rTrxR1 inhibitor: -12%

What do the screens show for `CN(C)S(=O)(=O)c1cccc(NC(=O)C2Cc3ccccc3CN2C(=O)c2ccco2)c1` (stereo not given)?
FBPA coupling cs: 0; VP16 counter: inconclusive; TrxR1 substrate: 4%; GALK inhibitor: 1%; RORg inh: 3%; rTrxR1 inhibitor: 56µM*

How did COc1ccc(NC(=O)C2CC(=O)N/C(=N/N=C/c3ccccc3)S2)cc1 (stereo not given) do in these assays?
FBPA coupling cs: 4; VP16 counter: 5%; TrxR1 substrate: -3%; GALK inhibitor: 3%; RORg inh: -2%; rTrxR1 inhibitor: 13%

What do the screens show for `Cc1nn(-c2ccc(Cl)cc2)c2[nH]c(CCl)cc(=O)c12`?
FBPA coupling cs: 3; VP16 counter: -12%; TrxR1 substrate: 2%; GALK inhibitor: 15%; RORg inh: 14%; rTrxR1 inhibitor: -13%
